Measurements taken from the supplement of paper PMC8007513.
Counter-ions that a name gives are not always drawn. ± gives the standard error. Hit rate of the full screen: of about 1,300 compounds, about 130 (10%) showed an effect of 50% or more. The list comes from a sample in which strong results are over-represented; it also holds similar structures and randomly drawn compounds.

Tested on: Trichoderma virens ATCC 9645
Assay: growth yield (OD600) with compound + IPBC relative to untreated control; higher = less growth inhibition
Settings: compound concentration: 100 uM, IPBC concentration: 200 ng/ml
Summary of the method: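 For each 96-well plate, 100 μl aliquots were prepared with Trichoderma virens ATCC 9645 spores suspended at 15,000 spores ml^−1 in potato dextrose broth. The spores had been harvested from potato dextrose agar plates after 7 days. Library compounds were present at 100 μM final, some wells also receiving a biocide at 200 ng ml^−1, and plates were grown at 30 °C with OD600 read on a BioTek EL800 at 40 h and 72 h. Reported growth, relative to the control lacking both agents, is the mean of duplicate screens.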

| SMILES | growth yield (40 h) [%] | growth yield (72 h) [%] |
| --- | --- | --- |
| CCCCNc1ccc(C(=O)OCCN(C)C)cc1 + CCCCNC(=O)OCC#CI [3-iodo-2-propynyl butylcarbamate (IPBC)] | 81.5 ± 1.4 | 88.2 ± 0.32 |
| CN1CCN(C2=Nc3cc(Cl)ccc3Nc3ccccc32)CC1 [Clozapine] + CCCCNC(=O)OCC#CI [3-iodo-2-propynyl butylcarbamate (IPBC)] | 65.6 ± 2.7 | 93.8 ± 2.7 |
| COC1=CC(=O)C[C@@H](C)[C@]12Oc1c(Cl)c(OC)cc(OC)c1C2=O [Griseofulvin] + CCCCNC(=O)OCC#CI [3-iodo-2-propynyl butylcarbamate (IPBC)] | 48.8 ± 3.6 | 85.2 ± 1.1 |
| CC(NCCc1ccc(O)cc1)C(O)c1ccc(O)cc1 (stereo not given) [Ritodrine hydrochloride] + CCCCNC(=O)OCC#CI [3-iodo-2-propynyl butylcarbamate (IPBC)] | 83.07 ± 0.16 | 92.4 ± 0.32 |
| CCC(=O)O[C@@H](O[P@](=O)(CCCCc1ccccc1)CC(=O)N1C[C@H](C2CCCCC2)C[C@H]1C(=O)O)C(C)C [Fosinopril] + CCCCNC(=O)OCC#CI [3-iodo-2-propynyl butylcarbamate (IPBC)] | 86.9 ± 9.1 | 94.8 ± 7.3 |
| O=C(CCCN1CCC(O)(c2ccc(Cl)cc2)CC1)c1ccc(F)cc1 [Haloperidol] + CCCCNC(=O)OCC#CI [3-iodo-2-propynyl butylcarbamate (IPBC)] | 10.2 ± 1.9 | 60.4 ± 4.4 |
| O=C(O)c1cn(C2CC2)c2cc(N3CCNCC3)c(F)cc2c1=O [Ciprofloxacin hydrochloride monohydrate] + CCCCNC(=O)OCC#CI [3-iodo-2-propynyl butylcarbamate (IPBC)] | 86.2 ± 8.7 | 91.5 ± 6.3 |
| CCC(=O)O[C@]1(C(=O)SCF)[C@H](C)C[C@H]2[C@@H]3C[C@H](F)C4=CC(=O)C=C[C@]4(C)[C@@]3(F)[C@@H](O)C[C@@]21C [Fluticasone propionate] + CCCCNC(=O)OCC#CI [3-iodo-2-propynyl butylcarbamate (IPBC)] | 101 ± 0.64 | 99.63 ± 0.42 |
| CCOc1nc2cccc(C(=O)OCc3oc(=O)oc3C)c2n1Cc1ccc(-c2ccccc2-c2noc(=O)[nH]2)cc1 [Azilsartan kamedoxomil] + CCCCNC(=O)OCC#CI [3-iodo-2-propynyl butylcarbamate (IPBC)] | 110 ± 5.1 | 105 ± 2.7 |
| C[N+](C)(CCOc1ccccc1)Cc1ccccc1.O=C([O-])c1cc2ccccc2cc1O [Bephenium hydroxynaphthoate] + CCCCNC(=O)OCC#CI [3-iodo-2-propynyl butylcarbamate (IPBC)] | 63.5 | 85.3 ± 2.4 |
| CCCCNc1c(C(=O)OCC)c(C)nc2c1cnn2CC [Tracazolate hydrochloride] + CCCCNC(=O)OCC#CI [3-iodo-2-propynyl butylcarbamate (IPBC)] | 21.9 | 53.7 ± 0.21 |
| CCCCNc1ccc(C(=O)OCCOCCOCCOCCOCCOCCOCCOCCOCCOC)cc1 [Benzonatate] + CCCCNC(=O)OCC#CI [3-iodo-2-propynyl butylcarbamate (IPBC)] | 77.4 ± 1.1 | 83.27 ± 0.42 |
| CC(CCc1ccccc1)NC(C)C(O)c1ccc(O)cc1 (stereo not given) [Nylidrin] + CCCCNC(=O)OCC#CI [3-iodo-2-propynyl butylcarbamate (IPBC)] | 95.3 ± 2.9 | 96.59 ± 0.1 |
| OCCN1C[C@H](O)[C@@H](O)[C@H](O)[C@H]1CO [Miglitol] + CCCCNC(=O)OCC#CI [3-iodo-2-propynyl butylcarbamate (IPBC)] | 90.1 ± 9.1 | 93 ± 4.5 |
| CC(C)(C)CC(C)(C)c1ccc(OCCOCC[N+](C)(C)Cc2ccccc2)cc1 [Benzethonium chloride] + CCCCNC(=O)OCC#CI [3-iodo-2-propynyl butylcarbamate (IPBC)] | 3.18 ± 0.32 | 2.52 ± 0.42 |
| CNCC[C@@H](Oc1ccccc1C)c1ccccc1 [Tomoxetine hydrochloride] + CCCCNC(=O)OCC#CI [3-iodo-2-propynyl butylcarbamate (IPBC)] | 78.31 ± 0.48 | 87.89 ± 0.84 |
| C#CCN[C@@H]1CCc2ccccc21 [Rasagiline] + CCCCNC(=O)OCC#CI [3-iodo-2-propynyl butylcarbamate (IPBC)] | 84.5 ± 1.3 | 85.6 ± 1.1 |
| CSc1nc2cc(Cl)c(Oc3cccc(Cl)c3Cl)cc2[nH]1 [Triclabendazole] + CCCCNC(=O)OCC#CI [3-iodo-2-propynyl butylcarbamate (IPBC)] | 66.7 ± 3.2 | 120 ± 6.5 |
| CCCCCCCCNC(C)C(O)c1ccc(SC(C)C)cc1 (stereo not given) [Suloctidil] + CCCCNC(=O)OCC#CI [3-iodo-2-propynyl butylcarbamate (IPBC)] | 5.08 ± 0.32 | 33.1 ± 2.5 |
| CC(C)(S)C(N)C(=O)O (racemic) [D,L-Penicillamine] + CCCCNC(=O)OCC#CI [3-iodo-2-propynyl butylcarbamate (IPBC)] | 94.8 ± 8.4 | 94.2 ± 5.5 |
| CCOC(=O)c1ccc(C#Cc2ccc3c(c2)C(C)(C)CCS3)nc1 [Tazarotene] + CCCCNC(=O)OCC#CI [3-iodo-2-propynyl butylcarbamate (IPBC)] | 81.2 ± 2.7 | 91.6 ± 1.4 |
| Cc1cc(C(C)(C)CC(C)(C)C)ccc1OCCOCC[N+](C)(C)Cc1ccccc1 [Methyl benzethonium chloride] + CCCCNC(=O)OCC#CI [3-iodo-2-propynyl butylcarbamate (IPBC)] | 2.86 ± 0.64 | 2.62 ± 0.1 |
| Cc1cc(CC(=O)O)n(C)c1C(=O)c1ccc(Cl)cc1 [Zomepirac sodium salt] + CCCCNC(=O)OCC#CI [3-iodo-2-propynyl butylcarbamate (IPBC)] | 89.59 ± 0.64 | 92.4 ± 2.2 |
| O=C(CCCN1CCC(O)(c2ccc(Br)cc2)CC1)c1ccc(F)cc1 [Bromperidol] + CCCCNC(=O)OCC#CI [3-iodo-2-propynyl butylcarbamate (IPBC)] | 64.3 ± 2.1 | 87.3 ± 1.5 |
| O=C(CCCN1CCC2(CC1)C(=O)NCN2c1ccccc1)c1ccc(F)cc1 [Spiperone] + CCCCNC(=O)OCC#CI [3-iodo-2-propynyl butylcarbamate (IPBC)] | 77.8 ± 2.9 | 90.4 ± 0.21 |
